The source of these data is PubChem BioAssay (NCI).

Holding throughout (experiment): NCI-60 one-dose screen, 48 h (100 = growth as untreated, 0 = no growth, -100 = all killed)
The test system of one assay is SK-MEL-2 melanoma. The conditions noted are these: 10 µM unless noted.
A further assay deals with EKVX NSCLC. To be noted: 10 µM unless noted.
The test system of a further assay is SN12C renal. To be noted: 10 µM unless noted.
The test system of a further assay is TK-10 renal. The conditions noted are these: 10 µM unless noted.
Another assay concerns ACHN renal. The conditions noted are these: 10 µM unless noted.
The test system of a further assay is A498 renal. To be noted: 10 µM unless noted.
In the next assay the test system is CCRF-CEM leukemia. To be noted: 10 µM unless noted.
The next assay deals with MOLT-4 leukemia. The conditions noted are these: 10 µM unless noted.
The subject of the next assay is SR leukemia. The conditions noted are these: 10 µM unless noted.
In another assay the test system is RPMI-8226 leukemia. To be noted: 10 µM unless noted.
The next assay deals with OVCAR-8 ovarian. To be noted: 10 µM unless noted.
The next assay concerns OVCAR-5 ovarian. To be noted: 10 µM unless noted.
Another assay has as its system SK-OV-3 ovarian. To be noted: 10 µM unless noted.
The next assay relates to IGROV1 ovarian. To be noted: 10 µM unless noted.
The next assay relates to OVCAR-3 ovarian. The conditions noted are these: 10 µM unless noted.
The subject of another assay is NCI/ADR-RES ovarian. To be noted: 10 µM unless noted.
For the next assay, the system named is CAKI-1 renal. To be noted: 10 µM unless noted.
The test system of a further assay is OVCAR-4 ovarian. To be noted: 10 µM.
Another assay has as its system HS 578T breast. The conditions noted are these: 10 µM unless noted.

This is part of a sample that, as a whole, favours compounds with a hit. Of some 83,000 tested, about 20% had one in any assay.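 Cells were grown in 96-well plates and exposed to the test compound at a single concentration for 48 hours; results are reported as percent growth, with values below 10 considered active.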 A number with no mark means an inactive call. Calls of active or inactive are those of the source.

`COc1ccc2nc3c(cc2c1)C(=O)CC(c1ccccc1)C3` (centres undefined): the growth is 70% in the assay on SK-MEL-2 melanoma; 44.5% in the assay on EKVX NSCLC; 40.7% with SN12C renal; 64% in the assay on TK-10 renal; 43.9% in the assay on ACHN renal; -13.5% (active) in the assay on A498 renal. Besides, the growth in the assay with CCRF-CEM leukemia is 10.7%; in the assay on MOLT-4 leukemia it was 17.8%; with SR leukemia, 17.7%; in the assay on RPMI-8226 leukemia it was 55.4%; with OVCAR-8 ovarian, 39%; with OVCAR-5 ovarian, 61.2%. The growth was 52.2% with SK-OV-3 ovarian, 35.8% in the assay with IGROV1 ovarian, -7.18% (active) in the assay with OVCAR-3 ovarian and 13.2% with NCI/ADR-RES ovarian.

As to `Cc1ccc(NC(=O)N[C@@H](Cc2cc(F)cc(F)c2)C(=O)N[C@@H]2C(=O)N3CCC[C@H]3C(=O)N3CCCC[C@H]3C(=O)N[C@@H](C)C(=O)N3C[C@H](C)C[C@H]3C(=O)O[C@H]2C)cc1`, the growth with SK-MEL-2 melanoma is 35.2%; with EKVX NSCLC, 28.2%; in the assay with SN12C renal, 18.1%; in the assay on TK-10 renal, 47.6%; with ACHN renal it was 23.6%; in the assay on CAKI-1 renal, 13.7%. In addition, the growth in the assay with A498 renal was -1.49% (active); in the assay with CCRF-CEM leukemia it was 54.8%; in the assay on MOLT-4 leukemia it was 30.9%; in the assay with SR leukemia, 31.3%; in the assay with RPMI-8226 leukemia, 20.1%; in the assay on OVCAR-8 ovarian, 18.5%. Moreover, the growth with OVCAR-5 ovarian is 34.6%; with OVCAR-4 ovarian it was 11.3%; with IGROV1 ovarian, 45.9%; in the assay with OVCAR-3 ovarian, 19.8%; in the assay on HS 578T breast it was 35.6%.

Regarding `O=C1/C(=C\c2cn(CC(O)CN3CCCCC3)c3ccccc23)c2ccccc2N1c1c(Cl)cccc1Cl` (centres undefined), the growth was -83.4% (active) in the assay with SK-MEL-2 melanoma; -81.3% (active) in the assay with EKVX NSCLC; -68.2% (active) in the assay on SN12C renal; -75.9% (active) in the assay on TK-10 renal; -90.5% (active) in the assay on ACHN renal; -80.3% (active) with CAKI-1 renal. The growth was -96.3% (active) in the assay with A498 renal; -4.36% (active) in the assay with CCRF-CEM leukemia; -30% (active) in the assay with MOLT-4 leukemia; -13% (active) with SR leukemia; -25.7% (active) in the assay on RPMI-8226 leukemia; -86.8% (active) in the assay on OVCAR-8 ovarian. Further, the growth was -92.7% (active) in the assay on OVCAR-5 ovarian; -68.6% (active) in the assay with OVCAR-4 ovarian; -99.7% (active) in the assay on SK-OV-3 ovarian; -70.2% (active) with IGROV1 ovarian; -99.6% (active) with OVCAR-3 ovarian; -55.3% (active) in the assay with HS 578T breast. Also, the growth with NCI/ADR-RES ovarian was -56% (active).

`COc1cc(NN=C(c2ccc(O)cc2)c2ccc(O)cc2)c([N+](=O)[O-])cc1[N+](=O)[O-]`: the growth was -70.2% (active) in the assay with SK-MEL-2 melanoma; 108% in the assay with EKVX NSCLC; 90.5% in the assay on SN12C renal; 93.5% in the assay on TK-10 renal; 42.4% in the assay with ACHN renal; 97% in the assay on CAKI-1 renal. In addition, the growth with A498 renal is 125%; with MOLT-4 leukemia it was 94.6%; in the assay with SR leukemia it was 50.6%; in the assay on RPMI-8226 leukemia, 81.5%; with OVCAR-8 ovarian it was -31.7% (active); in the assay on OVCAR-5 ovarian, 24.1%. The growth was 88.9% with OVCAR-4 ovarian; 5.8% (active) in the assay with SK-OV-3 ovarian; 60.9% in the assay with OVCAR-3 ovarian; 93.8% in the assay with HS 578T breast; 8.39% (active) in the assay on NCI/ADR-RES ovarian.

Take `N#CC1C(=O)NC(c2ccccc2[N+](=O)[O-])c2sc3c(F)cccc3c21` (centres undefined): the growth is 82.6% with SK-MEL-2 melanoma; 64.8% in the assay with EKVX NSCLC; 78.1% in the assay on SN12C renal; 41.1% in the assay on TK-10 renal; 5.27% (active) with CAKI-1 renal; -60.7% (active) in the assay on A498 renal. Moreover, the growth was 86.6% in the assay with MOLT-4 leukemia; 67.9% in the assay with SR leukemia; 41.3% in the assay with RPMI-8226 leukemia; 75% in the assay with OVCAR-8 ovarian; -15.1% (active) in the assay with OVCAR-5 ovarian; -0.483% (active) in the assay with OVCAR-4 ovarian. Moreover, the growth with SK-OV-3 ovarian was 72.8%; with IGROV1 ovarian, 0.306% (active); in the assay on OVCAR-3 ovarian, -14.5% (active); in the assay on NCI/ADR-RES ovarian, 68.5%.

As for `CCN(CCNc1ccc(C)c2sc3cc(Cl)ccc3c(=O)c12)CC(C)O` (centres undefined), the growth with SK-MEL-2 melanoma is 40.7%; with EKVX NSCLC, 88.9%; with SN12C renal, 48.7%; in the assay with ACHN renal, 44.7%; in the assay on CAKI-1 renal it was 43.7%; in the assay with A498 renal it was 51.4%. Further, the growth with CCRF-CEM leukemia is 36.8%; with MOLT-4 leukemia, 34.5%; in the assay on SR leukemia it was 12.3%; in the assay on RPMI-8226 leukemia it was -23.2% (active); with OVCAR-8 ovarian, 58.3%; with OVCAR-5 ovarian it was 79.9%. Besides, the growth was 77% in the assay on OVCAR-4 ovarian, 60.6% in the assay with OVCAR-3 ovarian, 63.2% in the assay with HS 578T breast and 74.8% in the assay on NCI/ADR-RES ovarian.

For the compound `CC(C)[N+](C)(C)CC(O)COc1cccc2ccccc12` (centres undefined), the growth in the assay with SK-MEL-2 melanoma was 104%; in the assay with EKVX NSCLC it was 101%; in the assay on SN12C renal, 103%; in the assay on TK-10 renal, 111%; in the assay on ACHN renal, 101%; in the assay on CAKI-1 renal, 102%. Besides, the growth is 92.9% in the assay with A498 renal; 88.1% with CCRF-CEM leukemia; 109% with MOLT-4 leukemia; 107% with SR leukemia; 94.1% with RPMI-8226 leukemia; 98.4% in the assay with OVCAR-8 ovarian. Besides, the growth with OVCAR-5 ovarian was 94.6%; in the assay on OVCAR-4 ovarian, 116%; in the assay with SK-OV-3 ovarian it was 110%; in the assay on OVCAR-3 ovarian it was 96.8%; with HS 578T breast, 128%; in the assay with NCI/ADR-RES ovarian, 108%.

As for `Cc1ccc(-c2cc(-c3ccc(C)cc3)nc(NCCNc3ccnc4cc(Cl)ccc34)n2)cc1`, the growth was -72.6% (active) with SK-MEL-2 melanoma; 24.6% with EKVX NSCLC; -88.3% (active) in the assay on SN12C renal; -49.2% (active) with TK-10 renal; -87.5% (active) with ACHN renal; -47.8% (active) in the assay on CAKI-1 renal. For the same compound, the growth in the assay on A498 renal was 68.4%; in the assay with CCRF-CEM leukemia, 2.06% (active); in the assay on MOLT-4 leukemia it was -29.6% (active); in the assay on SR leukemia, 2.87% (active); with RPMI-8226 leukemia, -22% (active); with OVCAR-8 ovarian, -53.4% (active). In addition, the growth is -34.9% (active) with OVCAR-5 ovarian; -31.4% (active) with OVCAR-4 ovarian; -66.2% (active) in the assay with IGROV1 ovarian; -80.3% (active) in the assay on OVCAR-3 ovarian; -46.7% (active) in the assay on HS 578T breast; -63.1% (active) in the assay on NCI/ADR-RES ovarian.

With `Clc1ccccc1/C=N\Nc1ccccn1`, the growth was 92.8% in the assay with SK-MEL-2 melanoma; 76.2% in the assay on EKVX NSCLC; 92.2% in the assay with SN12C renal; 66.7% in the assay on TK-10 renal; 87.7% in the assay on ACHN renal; 95.1% in the assay with CCRF-CEM leukemia. The growth in the assay with MOLT-4 leukemia is 83.5%; with SR leukemia, 90.5%; in the assay with RPMI-8226 leukemia it was 93.1%; in the assay with OVCAR-8 ovarian it was 90.1%; in the assay with OVCAR-5 ovarian, 104%; in the assay on SK-OV-3 ovarian it was 84.1%. The growth in the assay with IGROV1 ovarian is 64%; in the assay with OVCAR-3 ovarian, 94.1%; in the assay with HS 578T breast, 99.4%; with NCI/ADR-RES ovarian, 91.1%.

For the compound `Cc1cc2c(C(C)C)c(O)c(O)c(C=NCc3ccoc3)c2c(O)c1-c1c(C)cc2c(C(C)C)c(O)c(O)c(C=NCc3ccco3)c2c1O`, the growth in the assay with SK-MEL-2 melanoma was 45.4%; in the assay on EKVX NSCLC it was 23.6%; with SN12C renal, 40.5%; in the assay on TK-10 renal, 45.8%; in the assay with ACHN renal, 25.3%; in the assay on CAKI-1 renal, 54%. Also, the growth with A498 renal was 80.1%; in the assay with CCRF-CEM leukemia, 21%; with MOLT-4 leukemia it was 14.5%; with SR leukemia, 13.9%; with RPMI-8226 leukemia, 33.5%; with OVCAR-8 ovarian it was 30.2%. For the same compound, the growth was 68.9% in the assay on OVCAR-5 ovarian; 31.2% with OVCAR-4 ovarian; 54.4% in the assay with SK-OV-3 ovarian; 46.5% in the assay with IGROV1 ovarian; 25.9% with OVCAR-3 ovarian; 45% with HS 578T breast. Moreover, in the assay with NCI/ADR-RES ovarian, the growth was 44.4%.

Take `O=C(O)CC1CCCCC1c1ccccc1` (centres undefined): the growth with SK-MEL-2 melanoma was 97.7%; in the assay with EKVX NSCLC, 115%; with SN12C renal, 105%; with ACHN renal it was 102%; with CAKI-1 renal, 103%; in the assay on CCRF-CEM leukemia, 101%. In addition, the growth in the assay with MOLT-4 leukemia was 109%; in the assay on SR leukemia, 98.5%; in the assay on RPMI-8226 leukemia, 104%; with OVCAR-8 ovarian, 106%; in the assay with OVCAR-5 ovarian, 102%; in the assay with OVCAR-4 ovarian it was 109%. In addition, the growth with SK-OV-3 ovarian was 104%; with IGROV1 ovarian it was 108%; in the assay with OVCAR-3 ovarian, 118%; in the assay with HS 578T breast, 83%; with NCI/ADR-RES ovarian, 114%.
